# Results: PubChem BioAssay
# The source made the active and inactive calls.
# System: not listed separately
# Test: S. cerevisiae growth modulation with rapamycin, primary screen, strain BY4716, OD600, 96 h (AID 1091); also: test concentration not given here
# Details: higher = more signal, called active from +8 up or from −8 down
row,SMILES,z-score
1,CO[C@H]1COC(=O)[C@H](C)NC(=O)CC=C[C@@H](C)[C@H](OC)COC(=O)[C@@H](OCc2ccccc2)C=C[C@@H]1C,-0.118 (inactive)
2,C#CCCCON=C1C[C@@H](O)[C@@H](O)[C@@H]2[C@@H]3C(=O)N(c4ccc(F)cc4F)C(=O)[C@@H]3CC[C@H]12,-1.5 (inactive)
3,O=C1C[C@@H](O)[C@@H](O)[C@@H]2[C@@H]3C(=O)N(Cc4ccc5c(c4)OCO5)C(=O)[C@@H]3CC[C@H]12,-0.511 (inactive)

# Target: Torsin-1A-interacting protein 2 (Homo sapiens) (UniProt Q8NFQ8)
# Sequence (Q8NFQ8 whole entry, looked up): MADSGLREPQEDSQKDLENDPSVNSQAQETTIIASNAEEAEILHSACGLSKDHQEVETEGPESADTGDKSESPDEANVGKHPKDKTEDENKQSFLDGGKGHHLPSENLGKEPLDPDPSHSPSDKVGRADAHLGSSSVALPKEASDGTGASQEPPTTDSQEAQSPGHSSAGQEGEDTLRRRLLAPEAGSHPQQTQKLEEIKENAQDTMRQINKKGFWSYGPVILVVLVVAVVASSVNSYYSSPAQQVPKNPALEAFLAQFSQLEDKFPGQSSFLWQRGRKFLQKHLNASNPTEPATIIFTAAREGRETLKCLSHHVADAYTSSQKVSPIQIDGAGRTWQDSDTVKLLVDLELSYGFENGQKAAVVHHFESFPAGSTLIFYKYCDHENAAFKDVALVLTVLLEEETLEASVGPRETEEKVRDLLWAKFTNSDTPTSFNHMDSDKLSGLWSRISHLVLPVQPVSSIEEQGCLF
# Test: LULL1 binders on small-molecule microarray, primary screen, cell lysate, human LULL1 lysate, 635/667 nm fluorescence (AID 1092);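 also: probe is lysate of COS7 cells overexpressing human LULL1; score merges per-feature 667 nm fluorescence with signal-to-noise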
# Details: hLULL1 lysate binding, 635 nm fluorescence, higher = more signal
row,SMILES,composite z-score
1,COc1ccc(O[C@H]2C=C[C@@H](c3ccccc3)O[C@@H]2CON=CC[C@@H]2C=C[C@H](OC(C)=O)[C@@H](COC(C)=O)O2)cc1,0.22
2,CO[C@H]1COC(=O)CC=C[C@@H](C)[C@H](NS(=O)(=O)c2ccc(C)cc2)COC(=O)CCC[C@@H]1C,-0.401
3,CON=CC[C@@H]1C=C[C@H](OC(C)=O)[C@@H](COC(C)=O)O1,0.172
4,C=COC[C@@H]1CN2[C@@H](CC[C@@H](C)[C@@H]2c2ccc(Br)cc2)C(=O)O1,0.0749
5,O=C1[C@H]2[C@H]3[C@H](O)[C@H](O)CC(=NOCc4ccccc4)[C@@H]3CC[C@H]2C(=O)N1Cc1ccc2c(c1)OCO2,0.664
6,COC(=O)NCC=Cc1nc(CCCO)co1,0.39
7,CO[C@H]1COC(=O)CC=C[C@H](C)[C@@H](OC)COC(=O)[C@@H](C)COC(=O)CC=C[C@@H]1C,-0.108
8,COC(=O)[C@@H]1CC[C@H](C)[C@@H](c2ccc(C)cc2)N1C(=O)c1ccc(C=NOC[C@@H](C)[C@H](OCc2ccccc2)C(C)C)cc1,1.3
9,COC(=O)CC=C[C@@H](C)[C@@H](C=NO[C@@H]1O[C@H](COC(C)=O)[C@@H](OC(C)=O)[C@H](OC(C)=O)[C@H]1OC(C)=O)NS(=O)(=O)c1ccc(C)cc1,-0.147
10,CCOC(=O)[C@H](CC(C)C)NC(=O)CCC1CC(OC(=O)NCc2cccc3ccccc23)CC2(CCCC(COC(=O)NCCOc3ccccc3)O2)O1 (some centres undefined),1.13
11,COc1cccc([C@H]2Oc3ccc(OC)cc3C(=NO[C@@H](C)c3cn([C@H](CO)Cc4ccccc4)nn3)[C@@H]2O)c1,-0.123
12,COC(=O)CC=C[C@@H](C)[C@@H](C=NOC[C@H]1O[C@H](c2ccccc2)C=C[C@@H]1Oc1ccc(OC)cc1)NS(=O)(=O)c1ccc(C)cc1,-0.744
13,C=CC1=C[C@H](O)[C@@H]2O[C@@H]2C12OCCCO2,-0.119
14,COC(=O)CC=C[C@@H](C)[C@H](OCc1cccc(-c2ccccc2)c1)C1CCCCC1,-0.311
15,CC(C)CON=C1C[C@@H](O)[C@@H](O)[C@@H]2[C@@H]3C(=O)N(Cc4ccc5c(c4)OCO5)C(=O)[C@@H]3CC[C@H]12,2.33
16,COc1ccc(O[C@H]2C=C[C@@H](c3ccccc3)O[C@@H]2CON=C(C)C)cc1,-0.222
17,COC(=O)CC=C[C@@H](C)[C@@H](C=NOC(C)CN1CCCc2nc(C)c(C)cc21)OC (some centres undefined),0.283
18,CC(C)(C)N1C(=O)[C@H]2[C@H]3[C@H](O)[C@H](O)CC(=NO[C@@H]4O[C@H](CO)[C@@H](O)[C@H](O)[C@H]4O)[C@H]3CC[C@H]2C1=O,0.959
19,C#CCCCON=C1C[C@@H](O)[C@@H](O)[C@@H]2[C@@H]3C(=O)N(C(C)(C)C)C(=O)[C@@H]3CC[C@H]12,-0.0077
20,CCOC(=O)NN=C1C[C@@H](O)[C@@H](O)[C@@H]2[C@@H]3C(=O)N([C@@H](C)c4ccccc4)C(=O)[C@@H]3CC[C@H]12,0.261
21,COC(=O)[C@@H]1CC[C@H](C)[C@@H](c2ccc(C)cc2)N1C(=O)c1ccc(C=NO[C@H](C)c2cn([C@H](CO)Cc3ccccc3)nn2)cc1,0.6
22,CCOC(=O)CCN1C(=O)[C@H]2[C@H]3[C@H](O)[C@H](O)CC(=NNC(=O)OCc4ccccc4)[C@@H]3CC[C@H]2C1=O,0.967
23,CC(C)=CCCC(C)=CCON=C1C[C@@H](O)[C@@H](O)[C@@H]2[C@@H]3C(=O)N(c4ccc(F)cc4F)C(=O)[C@@H]3CC[C@@H]12,-0.0426
24,CCc1cc2c(nc1CC)CCN(CCC(C)=NO[C@H](C)c1cn([C@H](CO)Cc3ccccc3)nn1)C2,0.461
25,COC(=O)[C@H](C)NC(=O)CCC1CC(OC(=O)NCCc2ccc(F)cc2)CC2(CCCC(COC(=O)NCCC(C)C)O2)O1 (some centres undefined),2.22
26,CCN1C(=O)[C@@H]2[C@H]3C(=CC[C@@H]2C1=O)C1(OCCCO1)[C@H]1O[C@H]1[C@H]3O,0.899
